# From PubChem BioAssay (NCI)
# The panel holds about 83,000 compounds, 20% with a hit somewhere; the sample as a whole holds those more often.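 Treatment: one concentration, 48 hours, 96-well format. Scoring: percent growth, with anything below 10 considered active.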 Values without a mark were called inactive. The source made the active and inactive calls.
# What was measured:
# Test in all cases: NCI-60 one-dose screen, 48 h (100 = growth as untreated, 0 = no growth, -100 = all killed)
# SK-MEL-2 melanoma = conditions: 10 µM
# EKVX NSCLC = conditions: 10 µM
# SN12C renal = conditions: 10 µM
# UO-31 renal = conditions: 10 µM
# TK-10 renal = conditions: 10 µM unless noted
# ACHN renal = conditions: 10 µM
# CAKI-1 renal = conditions: 10 µM
# A498 renal = conditions: 10 µM
# CCRF-CEM leukemia = conditions: 10 µM
# MOLT-4 leukemia = conditions: 10 µM
SMILES,growth (SK-MEL-2 melanoma),growth (EKVX NSCLC),growth (SN12C renal),growth (UO-31 renal),growth (TK-10 renal),growth (ACHN renal),growth (CAKI-1 renal),growth (A498 renal),growth (CCRF-CEM leukemia),growth (MOLT-4 leukemia)
O=c1[nH]c(O)c(/C=C2/C=Nc3ccccc32)[nH]1,104%,95%,98.3%,68.7%,99.9%,87%,106%,86%,58.2%,73.7%
COc1ccc(NC(=O)CCl)cc1,74.9%,103%,67.2%,90.9%,118%,88.8%,97%,120%,50.5%,64.4%
CCOC(=O)C1OC1c1ccccc1 (stereo not given),114%,98.4%,105%,89.2%,103%,104%,98.6%,96.8%,109%,107%
Brc1cnc2ccccc2c1,100%,103%,98.4%,78.2%,102%,98.2%,97.7%,99%,108%,101%
Nc1ccccc1C(=O)Nc1ccc(Cl)cc1Cl,112%,99.5%,103%,52.4%,118%,94%,69.1%,107%,90.3%,77.7%
CC12CC3CC1C(C(=O)O2)C3C(=O)O (stereo not given),94.7%,105%,105%,93.5%,94.5%,105%,102%,106%,101%,100%
O=C(NN=C1CCCCC1)C(=O)NN=C1CCCCC1,91.2%,109%,106%,95.6%,99%,109%,110%,119%,85.6%,90.9%
CCOC(=O)C(=O)C=P(c1ccccc1)(c1ccccc1)c1ccccc1,99.6%,105%,103%,90.2%,99%,108%,101%,105%,99.9%,101%
O=c1[nH]n(-c2ccccc2)c(=O)cc1Cl,104%,110%,93.3%,84.7%,102%,98.5%,121%,108%,106%,95.4%
CCCCC/C=N/Nc1nc(C)cc(=O)[nH]1,121%,91.4%,97.4%,92.1%,108%,102%,88.3%,96.2%,105%,95.3%
C/C(=C\c1ccc([N+](=O)[O-])cc1)C(=O)O,110%,94.7%,99%,95.3%,105%,98%,95.6%,81.7%,87.6%,102%
COc1nc(N)nc2c1ncn2C1OC(CO)CC1O (stereo not given),106%,102%,103%,82.4%,105%,97.4%,104%,114%,58.8%,97.7%
O=C(O)c1ccnc(Br)c1,105%,98.1%,113%,91.4%,104%,108%,97.8%,88.7%,112%,116%
Cc1cc(N)c(S(=O)(=O)O)c(N)c1,109%,98.9%,93.8%,79.1%,105%,100%,90.1%,101%,98.1%,5.11% (active)
C=CCOC(=O)C(=O)OCC=C,97.1%,132%,101%,108%,95.1%,100%,136%,119%,90.7%,104%
S=c1sc2ccccc2n1CN1CCCCC1,94%,104%,109%,77.2%,93.7%,98.7%,88.2%,96.5%,102%,112%
CC(=O)OC1CC2C(C)(C)OC3CC(=O)OCC32C2CCC3(C)C(=CCC3c3ccoc3)C12C (stereo not given),99.5%,102%,105%,86.9%,107%,101%,98.7%,110%,101%,90.8%
O=C(N/N=C\c1cc(Br)cc(Br)c1O)N/N=C/c1cc(Br)cc(Br)c1O,-23.8% (active),69.3%,59%,31%,65.5%,52.2%,41.4%,70.4%,3.69% (active),36.4%
S=c1nn[nH]c2ccccc12,102%,117%,93.4%,67.1%,109%,93.2%,98.3%,109%,111%,108%
NCC(=O)CCC(=O)O,126%,109%,105%,94.6%,114%,99.2%,109%,110%,109%,108%
CCOC(=O)CNN,113%,113%,101%,91.4%,102%,119%,106%,79.6%,97.8%,112%
CCOc1ccccc1/C=N/Nc1nc2ccccc2o1,91.3%,101%,92.2%,86.5%,104%,103%,110%,92.1%,95.8%,81.7%
Cc1ccc(C(=O)N/N=C/c2ccc3c(c2)OCO3)cc1,90.4%,101%,96%,78.2%,98%,94.3%,93.3%,96.6%,84.8%,91.2%
N/N=C(/Cc1ccccc1)NNC(N)=S,104%,91.9%,104%,81.4%,118%,104%,96.4%,87.5%,93.8%,98.4%
CCOc1ccc(Br)cc1/C=N\N=C\c1cc(Br)ccc1OCC,109%,107%,102%,88.8%,111%,104%,90.8%,141%,-3.92% (active),102%
NC(C(=O)O)C(O)c1ccco1 (stereo not given),115%,109%,111%,96.6%,101%,113%,97.4%,94.5%,94%,112%
O=[N+]([O-])c1ccc(N=Nc2ccccc2)cc1,94.3%,106%,94.3%,65.7%,92.2%,96.2%,92.8%,89.8%,38.7%,79.1%
CCOc1ccc(I)cc1,130%,105%,97.1%,89%,112%,110%,113%,101%,121%,115%
CCS(=O)(=O)c1cc(=O)[nH]c(=O)[nH]1,101%,91.4%,101%,90.1%,102%,96.8%,88.4%,121%,110%,128%
